In the supplement of paper PMC4466140:

What follows are binders tested against AgAbp1 (assay: SPOT peptide array binding signal intensity (averaged, normalized) (arbitrary units (background-subtracted, floor 0; scale differs between SH3 domains)); higher = stronger binding of the SH3 domain to the peptide).
How it was run: (§1)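 Spot intensities were captured after detection with anti-GST antibody, an HRP-linked anti-mouse secondary and luminol, and quantified with Genespotter. The probes were GST-fused SH3 domains from four yeast species, produced in E. coli BL21(DE3), purified on glutathione Sepharose and incubated at 10 μg/ml overnight at 4°C on cellulose-bound synthetic 15-mer peptides with cysteines replaced by serines. Binding signal is the normalized, background-subtracted spot intensity averaged over replicates, and its arbitrary units differ between domains.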

Binder	SPOT peptide array binding signal intensity
DLPLPDLPPEPPTEL	≤ 0

Each binder was assayed against AgBbc1 in the same assay as above.
How it was run: as §1

Binder	SPOT peptide array binding signal intensity
DLPLPDLPPEPPTEL	≤ 0

What follows are binders tested against AgBem1-D1 in the same assay as above.
How it was run: as §1

Binder	SPOT peptide array binding signal intensity
DLPLPDLPPEPPTEL	≤ 0

Each binder was assayed against AgBzz1-D1 in the same assay as above.
How it was run: as §1

Binder	SPOT peptide array binding signal intensity
DLPLPDLPPEPPTEL	≤ 0

These binders were tested against AgBzz1-D2 in the same assay as above.
How it was run: as §1

Binder	SPOT peptide array binding signal intensity
DLPLPDLPPEPPTEL	2

What follows are binders tested against AgCyk3 in the same assay as above.
How it was run: as §1

Binder	SPOT peptide array binding signal intensity
DLPLPDLPPEPPTEL	0.5

The binders below were run against AgFus1 in the same assay as above.
How it was run: as §1

Binder	SPOT peptide array binding signal intensity
DLPLPDLPPEPPTEL	≤ 0

What follows are binders tested against AgHof1 in the same assay as above.
How it was run: as §1

Binder	SPOT peptide array binding signal intensity
DLPLPDLPPEPPTEL	54.5

Each binder was assayed against AgHse1 in the same assay as above.
How it was run: as §1

Binder	SPOT peptide array binding signal intensity
DLPLPDLPPEPPTEL	10.5

What follows are binders tested against AgLsb1 in the same assay as above.
How it was run: as §1

Binder	SPOT peptide array binding signal intensity
DLPLPDLPPEPPTEL	≤ 0

Each binder was assayed against AgLsb4 in the same assay as above.
How it was run: as §1

Binder	SPOT peptide array binding signal intensity
DLPLPDLPPEPPTEL	≤ 0

The binders below were run against AgMyo5 in the same assay as above.
How it was run: as §1

Binder	SPOT peptide array binding signal intensity
DLPLPDLPPEPPTEL	207

These binders were tested against AgNbp2 in the same assay as above.
How it was run: as §1

Binder	SPOT peptide array binding signal intensity
DLPLPDLPPEPPTEL	≤ 0

These binders were tested against AgRvs167 in the same assay as above.
How it was run: as §1

Binder	SPOT peptide array binding signal intensity
DLPLPDLPPEPPTEL	≤ 0

The binders below were run against AgSho1 in the same assay as above.
How it was run: as §1

Binder	SPOT peptide array binding signal intensity
DLPLPDLPPEPPTEL	≤ 0

The binders below were run against AgSla1-D1-D2 in the same assay as above.
How it was run: as §1

Binder	SPOT peptide array binding signal intensity
DLPLPDLPPEPPTEL	2

The binders below were run against AgSla1-D3 in the same assay as above.
How it was run: as §1

Binder	SPOT peptide array binding signal intensity
DLPLPDLPPEPPTEL	≤ 0

Each binder was assayed against CaAbp1-D1 in the same assay as above.
How it was run: as §1

Binder	SPOT peptide array binding signal intensity
DLPLPDLPPEPPTEL	≤ 0

Each binder was assayed against CaAbp1-D2 in the same assay as above.
How it was run: as §1

Binder	SPOT peptide array binding signal intensity
DLPLPDLPPEPPTEL	≤ 0

What follows are binders tested against CaBbc1 in the same assay as above.
How it was run: as §1

Binder	SPOT peptide array binding signal intensity
DLPLPDLPPEPPTEL	≤ 0

The binders below were run against CaBem1-D1 in the same assay as above.
How it was run: as §1

Binder	SPOT peptide array binding signal intensity
DLPLPDLPPEPPTEL	≤ 0

The binders below were run against CaBzz1-D1 in the same assay as above.
How it was run: as §1

Binder	SPOT peptide array binding signal intensity
DLPLPDLPPEPPTEL	≤ 0

The binders below were run against CaBzz1-D2 in the same assay as above.
How it was run: as §1

Binder	SPOT peptide array binding signal intensity
DLPLPDLPPEPPTEL	≤ 0

The binders below were run against CaCyk3 in the same assay as above.
How it was run: as §1

Binder	SPOT peptide array binding signal intensity
DLPLPDLPPEPPTEL	≤ 0

The binders below were run against CaFus1 in the same assay as above.
How it was run: as §1

Binder	SPOT peptide array binding signal intensity
DLPLPDLPPEPPTEL	≤ 0

The binders below were run against CaHof1 in the same assay as above.
How it was run: as §1

Binder	SPOT peptide array binding signal intensity
DLPLPDLPPEPPTEL	2.5

These binders were tested against CaHse1 in the same assay as above.
How it was run: as §1

Binder	SPOT peptide array binding signal intensity
DLPLPDLPPEPPTEL	1

The binders below were run against CaLsb1 in the same assay as above.
How it was run: as §1

Binder	SPOT peptide array binding signal intensity
DLPLPDLPPEPPTEL	0.5

These binders were tested against CaLsb4 in the same assay as above.
How it was run: as §1

Binder	SPOT peptide array binding signal intensity
DLPLPDLPPEPPTEL	≤ 0

The binders below were run against CaMyo5 in the same assay as above.
How it was run: as §1

Binder	SPOT peptide array binding signal intensity
DLPLPDLPPEPPTEL	0.75

Each binder was assayed against CaNbp2 in the same assay as above.
How it was run: as §1

Binder	SPOT peptide array binding signal intensity
DLPLPDLPPEPPTEL	≤ 0

Each binder was assayed against CaRvs167 in the same assay as above.
How it was run: as §1

Binder	SPOT peptide array binding signal intensity
DLPLPDLPPEPPTEL	0.333

Each binder was assayed against CaRvs167-3 in the same assay as above.
How it was run: as §1

Binder	SPOT peptide array binding signal intensity
DLPLPDLPPEPPTEL	2.5

Each binder was assayed against CaSho1 in the same assay as above.
How it was run: as §1

Binder	SPOT peptide array binding signal intensity
DLPLPDLPPEPPTEL	9.5

These binders were tested against CaSla1-D1-D2 in the same assay as above.
How it was run: as §1

Binder	SPOT peptide array binding signal intensity
DLPLPDLPPEPPTEL	≤ 0

These binders were tested against CaSla1-D3 in the same assay as above.
How it was run: as §1

Binder	SPOT peptide array binding signal intensity
DLPLPDLPPEPPTEL	≤ 0

The binders below were run against ScAbp1 in the same assay as above.
How it was run: as §1

Binder	SPOT peptide array binding signal intensity
DLPLPDLPPEPPTEL	4

These binders were tested against ScBbc1 in the same assay as above.
How it was run: as §1

Binder	SPOT peptide array binding signal intensity
DLPLPDLPPEPPTEL	2.75

Each binder was assayed against ScBem1-D1 in the same assay as above.
How it was run: as §1

Binder	SPOT peptide array binding signal intensity
DLPLPDLPPEPPTEL	≤ 0

Each binder was assayed against ScBzz1-D1 in the same assay as above.
How it was run: as §1

Binder	SPOT peptide array binding signal intensity
DLPLPDLPPEPPTEL	2

The binders below were run against ScBzz1-D2 in the same assay as above.
How it was run: as §1

Binder	SPOT peptide array binding signal intensity
DLPLPDLPPEPPTEL	2

These binders were tested against ScCyk3 in the same assay as above.
How it was run: as §1

Binder	SPOT peptide array binding signal intensity
DLPLPDLPPEPPTEL	2

These binders were tested against ScFus1 in the same assay as above.
How it was run: as §1

Binder	SPOT peptide array binding signal intensity
DLPLPDLPPEPPTEL	≤ 0

These binders were tested against ScHof1 in the same assay as above.
How it was run: as §1

Binder	SPOT peptide array binding signal intensity
DLPLPDLPPEPPTEL	206

These binders were tested against ScHse1 in the same assay as above.
How it was run: as §1

Binder	SPOT peptide array binding signal intensity
DLPLPDLPPEPPTEL	≤ 0

The binders below were run against ScLsb1 in the same assay as above.
How it was run: as §1

Binder	SPOT peptide array binding signal intensity
DLPLPDLPPEPPTEL	≤ 0

The binders below were run against ScLsb2 in the same assay as above.
How it was run: as §1

Binder	SPOT peptide array binding signal intensity
DLPLPDLPPEPPTEL	≤ 0

These binders were tested against ScLsb3 in the same assay as above.
How it was run: as §1

Binder	SPOT peptide array binding signal intensity
DLPLPDLPPEPPTEL	≤ 0

These binders were tested against ScLsb4 in the same assay as above.
How it was run: as §1

Binder	SPOT peptide array binding signal intensity
DLPLPDLPPEPPTEL	≤ 0

The binders below were run against ScMyo3 in the same assay as above.
How it was run: as §1

Binder	SPOT peptide array binding signal intensity
DLPLPDLPPEPPTEL	384

The binders below were run against ScMyo5 in the same assay as above.
How it was run: as §1

Binder	SPOT peptide array binding signal intensity
DLPLPDLPPEPPTEL	646

These binders were tested against ScNbp2 in the same assay as above.
How it was run: as §1

Binder	SPOT peptide array binding signal intensity
DLPLPDLPPEPPTEL	≤ 0

What follows are binders tested against ScPex13 in the same assay as above.
How it was run: as §1

Binder	SPOT peptide array binding signal intensity
DLPLPDLPPEPPTEL	≤ 0

Each binder was assayed against ScRvs167 in the same assay as above.
How it was run: as §1

Binder	SPOT peptide array binding signal intensity
DLPLPDLPPEPPTEL	≤ 0

The binders below were run against ScSho1 in the same assay as above.
How it was run: as §1

Binder	SPOT peptide array binding signal intensity
DLPLPDLPPEPPTEL	≤ 0

The binders below were run against ScSla1-D1-D2 in the same assay as above.
How it was run: as §1

Binder	SPOT peptide array binding signal intensity
DLPLPDLPPEPPTEL	≤ 0

What follows are binders tested against ScSla1-D3 in the same assay as above.
How it was run: as §1

Binder	SPOT peptide array binding signal intensity
DLPLPDLPPEPPTEL	≤ 0

The binders below were run against SpAbp1-D1 in the same assay as above.
How it was run: as §1

Binder	SPOT peptide array binding signal intensity
DLPLPDLPPEPPTEL	≤ 0

The binders below were run against SpBbc1 in the same assay as above.
How it was run: as §1

Binder	SPOT peptide array binding signal intensity
DLPLPDLPPEPPTEL	≤ 0

What follows are binders tested against SpBzz1-D1 in the same assay as above.
How it was run: as §1

Binder	SPOT peptide array binding signal intensity
DLPLPDLPPEPPTEL	≤ 0

The binders below were run against SpBzz1-D2 in the same assay as above.
How it was run: as §1

Binder	SPOT peptide array binding signal intensity
DLPLPDLPPEPPTEL	≤ 0

Each binder was assayed against SpCyk3 in the same assay as above.
How it was run: as §1

Binder	SPOT peptide array binding signal intensity
DLPLPDLPPEPPTEL	≤ 0

The binders below were run against SpHof1 in the same assay as above.
How it was run: as §1

Binder	SPOT peptide array binding signal intensity
DLPLPDLPPEPPTEL	≤ 0

Each binder was assayed against SpHof1-2 in the same assay as above.
How it was run: as §1

Binder	SPOT peptide array binding signal intensity
DLPLPDLPPEPPTEL	3

These binders were tested against SpHof1-3 in the same assay as above.
How it was run: as §1

Binder	SPOT peptide array binding signal intensity
DLPLPDLPPEPPTEL	0.5

These binders were tested against SpHse1 in the same assay as above.
How it was run: as §1

Binder	SPOT peptide array binding signal intensity
DLPLPDLPPEPPTEL	≤ 0

What follows are binders tested against SpLsb1 in the same assay as above.
How it was run: as §1

Binder	SPOT peptide array binding signal intensity
DLPLPDLPPEPPTEL	≤ 0

The binders below were run against SpLsb4 in the same assay as above.
How it was run: as §1

Binder	SPOT peptide array binding signal intensity
DLPLPDLPPEPPTEL	≤ 0

Each binder was assayed against SpMyo1 in the same assay as above.
How it was run: as §1

Binder	SPOT peptide array binding signal intensity
DLPLPDLPPEPPTEL	328

These binders were tested against SpNbp2 in the same assay as above.
How it was run: as §1

Binder	SPOT peptide array binding signal intensity
DLPLPDLPPEPPTEL	≤ 0

The binders below were run against SpPex13 in the same assay as above.
How it was run: as §1

Binder	SPOT peptide array binding signal intensity
DLPLPDLPPEPPTEL	≤ 0

What follows are binders tested against SpRvs167 in the same assay as above.
How it was run: as §1

Binder	SPOT peptide array binding signal intensity
DLPLPDLPPEPPTEL	≤ 0

What follows are binders tested against SpSla1-D1-D2 in the same assay as above.
How it was run: as §1

Binder	SPOT peptide array binding signal intensity
DLPLPDLPPEPPTEL	≤ 0

The binders below were run against SpSla1-D3 in the same assay as above.
How it was run: as §1

Binder	SPOT peptide array binding signal intensity
DLPLPDLPPEPPTEL	≤ 0
